Records with an inconclusive call do not appear. The source made the active and inactive calls. Unless noted, the call rests on the fitted dose curve; in most records, active means well fitted curve in the direction sought with a large enough effect in the repeat runs; inconclusive means weak or mixed curves; inactive means no such curve, though single readings can be large; an effect the other way counts as inactive or inconclusive.
How the values were obtained:
[1] = qHTS assay to identify small molecule antagonists of the thyroid receptor (TR) signaling pathway - cell viability counter screen (AID 743064); further: nearly all actives have a fitted effect of over 50% in size
Summary of the method: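 GH3.TRE-Luc rat pituitary cells dosed after 4 hr plating, co-stimulated with T3 at 1 nM final, incubated 23.5 h at 37 C. Viability measured in the same wells by CellTiter-Fluor fluorescence after 30 min further at 37 C.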

[2] = qHTS assay to identify small molecule antagonists of the thyroid receptor (TR) signaling pathway (AID 743065); further: series mostly up to about 70 µM; nearly all actives have a fitted effect of over 55% in size
Summary of the method: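 Antagonism measured as loss of luciferase signal in GH3 cells stably carrying a TRE-luciferase reporter, co-treated with compound and T3 (1 nM final) for 23.5 h at 37 C. Viability was read in the same well by CellTiter-Fluor.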

[3] = tested on: thyroid hormone receptor (rat, GH3 cells); assay: qHTS assay to identify small molecule agonists of the thyroid receptor (TR) signaling pathway (AID 743066; calls by dose curve)
[4] = biological target: Estrogen receptor (Homo sapiens) (UniProt P03372); assay: qHTS assay to identify small molecule antagonists of the estrogen receptor alpha (ER-alpha) signaling pathway (AID 743069; active means well fitted curve in the direction sought with a large enough effect in the signal ratio in the repeat runs, not every such curve was filed as active; the % refers to the signal ratio)
Chain of Estrogen receptor (Homo sapiens) (P03372 whole entry, looked up): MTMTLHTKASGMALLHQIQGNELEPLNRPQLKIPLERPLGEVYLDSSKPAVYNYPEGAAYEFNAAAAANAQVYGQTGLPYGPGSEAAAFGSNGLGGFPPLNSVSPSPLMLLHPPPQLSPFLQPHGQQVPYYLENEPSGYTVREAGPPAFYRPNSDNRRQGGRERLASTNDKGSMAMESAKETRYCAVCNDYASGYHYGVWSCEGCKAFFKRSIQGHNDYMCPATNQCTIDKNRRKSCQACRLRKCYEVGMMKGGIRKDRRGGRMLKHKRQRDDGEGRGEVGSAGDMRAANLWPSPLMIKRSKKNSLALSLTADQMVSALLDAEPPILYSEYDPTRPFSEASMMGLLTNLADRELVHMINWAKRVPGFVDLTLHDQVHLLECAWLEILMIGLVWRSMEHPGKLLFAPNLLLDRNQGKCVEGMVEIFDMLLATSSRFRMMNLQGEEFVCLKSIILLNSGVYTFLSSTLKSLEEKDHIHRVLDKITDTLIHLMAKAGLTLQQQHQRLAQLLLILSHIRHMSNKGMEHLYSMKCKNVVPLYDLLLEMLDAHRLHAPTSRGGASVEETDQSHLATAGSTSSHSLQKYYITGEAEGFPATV
Summary of the method: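 Fluorescence intensity from a beta-lactamase FRET substrate served as the read-out. Cells: HEK293 with stably integrated ER-alpha-UAS-bla reporter. Agonist 17beta-estradiol was co-added with compounds; incubation 18 hr at 37C, substrate 2 hr at room temperature.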

[5] = qHTS assay to identify small molecule antagonists of the estrogen receptor alpha (ER-alpha) signaling pathway - cell viability counter screen (AID 743074; calls by dose curve; further: nearly all actives have a fitted effect of over 45% in size)
[6] = biological target: Estrogen receptor (Homo sapiens) (UniProt P03372); assay: qHTS assay to identify small molecule agonists of the estrogen receptor alpha (ER-alpha) signaling pathway (AID 743075; calls by dose curve)
[7] = biological target: Estrogen receptor (Homo sapiens) (UniProt P03372); assay: qHTS assay to identify small molecule agonists of the estrogen receptor alpha (ER-alpha) signaling pathway using the BG1 cell line (AID 743079); further: nearly all actives have a fitted effect of over 20% in size
[8] = qHTS assay to identify small molecule antagonists of the estrogen receptor alpha (ER-alpha) signaling pathway using the BG1 cell line (AID 743080; calls by dose curve;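 further: BG1 cells stimulated with 17beta-estradiol alongside compound; series mostly up to about 70 µM; nearly all actives have a fitted effect of over 25% in size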)
Summary of the method: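 Seeding, 24 h rest, compound transfer from DMSO, 17beta-estradiol addition, 21.5 h incubation, CellTiter-Fluor (30 min, 37 C), then ONE-Glo (30 min, room temperature): this sequence was run on BG1-Luc-4E2 reporter cells.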

[9] = qHTS assay to identify small molecule antagonists of the estrogen receptor alpha (ER-alpha) signaling pathway using the BG1 cell line - cell viability counter screen (AID 743081);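 further: compound given together with 17beta-estradiol as the ER stimulus; series mostly up to about 70 µM; nearly all actives have a fitted effect of over 45% in size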
Aromatase (Homo sapiens) = Aromatase (Homo sapiens) (UniProt P11511); assay: qHTS assay to identify aromatase inhibitors (AID 743083); further: series mostly up to about 70 µM; nearly all actives have a fitted effect of over 55% in size
Chain of Aromatase (Homo sapiens) (P11511 whole entry, looked up): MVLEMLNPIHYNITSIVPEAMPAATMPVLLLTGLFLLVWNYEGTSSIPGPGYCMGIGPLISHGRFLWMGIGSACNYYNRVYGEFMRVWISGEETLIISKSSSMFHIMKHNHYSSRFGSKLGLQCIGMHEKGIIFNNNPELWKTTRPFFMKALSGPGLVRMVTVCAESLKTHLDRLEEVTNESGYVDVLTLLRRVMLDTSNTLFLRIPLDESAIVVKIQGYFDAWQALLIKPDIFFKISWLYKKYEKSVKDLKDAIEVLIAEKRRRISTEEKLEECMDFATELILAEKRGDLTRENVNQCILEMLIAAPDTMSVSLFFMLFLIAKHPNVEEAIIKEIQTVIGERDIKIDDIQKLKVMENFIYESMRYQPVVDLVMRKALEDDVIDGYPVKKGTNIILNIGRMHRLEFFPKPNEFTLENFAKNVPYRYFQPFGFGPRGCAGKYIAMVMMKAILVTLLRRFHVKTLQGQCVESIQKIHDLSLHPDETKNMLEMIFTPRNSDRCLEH

[10] = qHTS assay to identify aromatase inhibitors - cell viability counter screen (AID 743084);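 further: cells stimulated with testosterone during compound exposure; nearly all actives have a fitted effect of over 55% in size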
[11] = biological target: Aryl hydrocarbon receptor (Homo sapiens) (UniProt P35869); assay: qHTS assay to identify small molecule that activate the aryl hydrocarbon receptor (AhR) signaling pathway (AID 743085);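 further: HG2L7.5c1 human HepG2 liver cells with stably integrated DRE-driven firefly reporter; series mostly up to about 70 µM; nearly all actives have a fitted effect of over 15% in size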
Chain of Aryl hydrocarbon receptor (Homo sapiens) (P35869 whole entry, looked up): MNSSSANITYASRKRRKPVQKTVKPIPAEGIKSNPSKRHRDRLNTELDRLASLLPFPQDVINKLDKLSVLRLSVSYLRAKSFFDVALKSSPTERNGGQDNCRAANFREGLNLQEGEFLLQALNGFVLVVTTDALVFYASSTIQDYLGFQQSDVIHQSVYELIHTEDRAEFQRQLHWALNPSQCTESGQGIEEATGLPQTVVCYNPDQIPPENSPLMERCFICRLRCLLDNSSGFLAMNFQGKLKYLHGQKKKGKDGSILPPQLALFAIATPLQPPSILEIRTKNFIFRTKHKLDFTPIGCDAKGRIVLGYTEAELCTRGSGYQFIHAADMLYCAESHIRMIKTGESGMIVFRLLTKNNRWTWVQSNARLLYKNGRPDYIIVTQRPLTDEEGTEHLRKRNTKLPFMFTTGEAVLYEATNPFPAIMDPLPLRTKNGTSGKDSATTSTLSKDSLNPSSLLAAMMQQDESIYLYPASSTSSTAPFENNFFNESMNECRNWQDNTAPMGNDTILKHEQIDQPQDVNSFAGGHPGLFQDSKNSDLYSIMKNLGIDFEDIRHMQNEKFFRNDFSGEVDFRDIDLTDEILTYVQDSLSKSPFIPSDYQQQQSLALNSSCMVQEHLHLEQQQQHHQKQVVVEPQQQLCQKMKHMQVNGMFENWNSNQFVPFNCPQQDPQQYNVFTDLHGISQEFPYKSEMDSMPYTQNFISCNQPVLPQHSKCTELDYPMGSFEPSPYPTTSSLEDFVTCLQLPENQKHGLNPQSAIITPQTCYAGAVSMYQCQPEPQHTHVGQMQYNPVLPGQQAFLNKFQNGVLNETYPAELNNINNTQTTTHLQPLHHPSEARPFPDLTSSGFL
Summary of the method: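 HepG2 cells stably carrying a 20-DRE firefly luciferase reporter (HG2L7.5c1) treated with compound for 24 hr at 37C. Luciferase read by ONE-Glo luminescence, with CellTiter-Fluor viability read first.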

[12] = qHTS assay to identify small molecule that activate the aryl hydrocarbon receptor (AhR) signaling pathway - cell viability counter screen (AID 743086);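 further: HepG2 liver cells carrying the AhR DRE luciferase reporter; series mostly up to about 70 µM; nearly all actives have a fitted effect of over 45% in size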
Summary of the method: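 Cytotoxicity counter screen: CellTiter-Fluor signal (30 min, 37 C) in 4000 HepG2 cells/well carrying the DRE-luciferase reporter, following 24 h compound exposure at 37 C.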

[13] = biological target: Peroxisome proliferator-activated receptor gamma (Homo sapiens) (UniProt P37231); assay: qHTS assay to identify small molecule agonists of the peroxisome proliferator-activated receptor gamma (PPARg) signaling pathway (AID 743094; active means well fitted activation curve with a large enough effect in the signal ratio in the repeat runs, not every such curve was filed as active; the % refers to the signal ratio)
Chain of Peroxisome proliferator-activated receptor gamma (Homo sapiens) (P37231 whole entry, looked up): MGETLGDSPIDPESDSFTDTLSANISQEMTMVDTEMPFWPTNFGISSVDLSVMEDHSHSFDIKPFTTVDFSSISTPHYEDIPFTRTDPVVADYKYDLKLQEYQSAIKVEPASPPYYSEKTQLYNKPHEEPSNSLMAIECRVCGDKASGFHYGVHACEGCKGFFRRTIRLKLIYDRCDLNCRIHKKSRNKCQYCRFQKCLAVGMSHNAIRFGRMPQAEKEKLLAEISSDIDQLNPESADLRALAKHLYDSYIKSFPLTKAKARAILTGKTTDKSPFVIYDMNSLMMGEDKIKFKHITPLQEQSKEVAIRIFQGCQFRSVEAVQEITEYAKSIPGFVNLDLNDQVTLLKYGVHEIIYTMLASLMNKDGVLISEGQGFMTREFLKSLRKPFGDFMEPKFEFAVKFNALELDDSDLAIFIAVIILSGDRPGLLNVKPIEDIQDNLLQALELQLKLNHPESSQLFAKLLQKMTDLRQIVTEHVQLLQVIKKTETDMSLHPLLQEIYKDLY
Summary of the method: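 Agonist activity was taken from a beta-lactamase reporter (FRET substrate, 1 h at room temperature) in HEK293H cells carrying a PPARg UAS-bla construct. Compounds in DMSO were incubated 17 h at 37C after a 5 h cell pre-incubation.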

[14] = qHTS assay to identify small molecule antagonists of the peroxisome proliferator-activated receptor gamma (PPARg) signaling pathway - cell viability counter screen (AID 743194); further: nearly all actives have a fitted effect of over 55% in size
Summary of the method: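 Viability was measured as CellTiter-Glo luminescence in GeneBLAzer PPARg UAS-bla HEK293H cells. These cells had been exposed 17 h at 37 C to compounds together with rosiglitazone at 50 nM final, with the beta-lactamase readout taken in the same wells.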

[15] = qHTS assay for small molecule agonists of the antioxidant response element (ARE) signaling pathway (AID 743202; active means well fitted activation curve with a large enough effect in the signal ratio in the repeat runs, not every such curve was filed as active; the % refers to the signal ratio)
Summary of the method: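 Beta-lactamase reporter activity, read as fluorescence intensity, reflects ARE/Nrf2 pathway induction in HepG2 cells after 16 h compound exposure at 37 C; substrate loading was 2 h at room temperature.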

[16] = qHTS assay for small molecule agonists of the antioxidant response element (ARE) signaling pathway - cell viability counter screen (AID 743203; calls by dose curve; further: nearly all actives have a fitted effect of over 55% in size)
Summary of the method: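 Viability counter screen: CellTiter-Glo luminescence, read after 30 min at room temperature, in ARE-bla HepG2 wells. Compound exposure lasted 16 h at 37C/5% CO2, following a 5 h pre-incubation of the cells after plating.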

[17] = qHTS assay for small molecule activators of the heat shock response signaling pathway - cell viability counter screen (AID 743209); further: nearly all actives have a fitted effect of over 50% in size
Summary of the method: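 Cytotoxicity counter screen run in the same wells as the heat-shock bla reporter assay: HeLa HSE-bla cells, 5 h compound exposure at 37 C, viability read by CellTiter-Glo luminescence.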

[18] = qHTS assay for small molecule activators of the heat shock response signaling pathway (AID 743210; active means well fitted activation curve with a large enough effect in the signal ratio in the repeat runs, with a control signal flat, not every such curve was filed as active; the % refers to the signal ratio;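 further: HeLa cells with beta-lactamase reporter driven by heat shock elements; series mostly up to about 63 µM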)
Summary of the method: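 Fluorescence from a cleaved B/G FRET substrate (2.5 h, room temp) reports HSE-driven beta-lactamase in HeLa cells treated 5 h at 37 C with DMSO-dissolved compounds.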

[19] = biological target: Peroxisome proliferator-activated receptor gamma (Homo sapiens) (UniProt P37231); assay: qHTS assay to identify small molecule antagonists of the peroxisome proliferator-activated receptor gamma (PPARg) signaling pathway (AID 743191; calls by dose curve; further: series mostly up to about 63 µM; nearly all actives have a fitted effect of over 30% in size)
Summary of the method: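 Beta-lactamase reporter under UAS control in HEK293H PPARg-bla cells; compound treatment 17 h at 37C. Read-out: fluorescence intensity after 1 h room-temperature incubation with LiveBLAzer B/G FRET substrate.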

Measured: Potency

CC/C=C\C#N
not listed: [19]
inactive: all other assays above

NC(N)=NS(=O)(=O)c1ccc(N)cc1
not listed: [15] | [17]
inactive: all other assays above

CC(C)c1cccc(O)c1
not listed: [15] | [19]
inactive: all other assays above

CC(=O)O[C@H](CC(=O)[O-])C[N+](C)(C)C
not listed: [15]
inactive: all other assays above

NCCNC(=O)c1ccc(Cl)cn1
inactive: all assays above

CN(C)C(=O)Nc1ccccc1
not listed: [19]
inactive: all other assays above

OCCN1C[C@H](O)[C@@H](O)[C@H](O)[C@H]1CO
inactive: all assays above

C[N+](C)(C)CC[N+]1(C)Cc2c(Cl)c(Cl)c(Cl)c(Cl)c2C1
not listed: [15] | [17]
inactive: all other assays above

CC1=CCC2C(C1)C2(C)C (stereo not drawn)
not listed: [15] | [17] | [18] | [19]
inactive: all other assays above

Oc1cc(O)c2c(c1)O[C@H](c1ccc(O)c(O)c1)[C@H](O)C2
not listed: [14] | [15]
inactive: all other assays above

CC(C)[C@H](N)C(=O)OCCOCn1cnc2c(=O)[nH]c(N)nc21
not listed: [17] | [19]
inactive: all other assays above

NC(=O)c1ncn([C@@H]2O[C@H](CO)[C@@H](O)[C@H]2O)c1N
not listed: [17]
inactive: all other assays above

O=C(O)c1ccc[n+]([O-])c1
not listed: [13] | [18]
inactive: all other assays above

CCC(C)(C)C1CCC(OC)CC1 (stereo not drawn)
not listed: [15]
inactive: all other assays above

C1COCCO1
not listed: [15]
inactive: all other assays above

Reference: PubChem BioAssay (Tox21)
